Source: PubChem BioAssay (National Center for Advancing Translational Sciences (NCATS))
Shiga toxin inh – Shiga toxin inhibition. Vero cells, Shiga toxin protein synthesis inhibition reporter. inhibition, % at 38.7 µM. 9.2% of 290,000 active. AID 2315; in the data active = inhibition mostly above about 28%, no sharp cut-off; inactive = mostly below about 43%; note: 0% is about no effect
CHX counter – affects cycloheximide protein synthesis inhibition readout, counter-screen. cell reporter, cycloheximide protein synthesis inhibition counterscreen. max response, %. 12% of 300,000 active; in the data active = max response mostly above about 13%, no sharp cut-off; inactive = mostly below about 14%; note: read at 38.3 µM for the half of the compounds with a filed dose; 0% is about no effect
Pf growth 96h – P. falciparum growth inhibition at 96 hour, primary screen for plastid delayed-death inhibitors; AID 504834; 6.9% of 320,000 active; P. falciparum luciferase reporter growth, 96 h; Potency, µM (titrated, usually from 28.7 µM), without a hit: at the top dose activity change, negative = inhibition, most hits filed as inhibitors; note: potency is the fitted concentration of half-maximal effect; % is set by controls: 0 for no effect and ±100 for the full control effect
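Readout is luminescence from an integrated firefly luciferase in P. falciparum. Red cells, 2% hematocrit and 0.05% parasitemia final, were cultured with compound through two parasite generations (96 hours) at 37 C, 5% CO2.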
HCMV inh – inhibitors of human cytomegalovirus; HFF cells, HCMV-luciferase reporter, 72 h; active compounds read low; activity change, negative = inhibition, % at 57.5 µM; 4.5% of 410,000 active; AID 1259415; in the data active = activity change below about -60%; inconclusive = no clear call, values can overlap the other calls; inactive = above about -39%; note: % is set by controls: 0 for no effect and ±100 for the full control effect
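Compounds were evaluated in HFFs infected with an HCMV luciferase reporter virus (MOI 1 PFU/cell). Luciferase in lysates collected 72 h post infection served as the replication measure.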
Pf growth 48h – P. falciparum growth inhibition at 48 hours (one generation). P. falciparum luciferase growth in erythrocytes, 48 h. Potency, µM (top dose mostly 28.7 µM), inactives show at the top dose activity change, negative = inhibition, most hits filed as inhibitors. 5.9% of 310,000 active. AID 504832; note: potency is the fitted concentration of half-maximal effect; % is set by controls: 0 for no effect and ±100 for the full control effect
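Firefly luciferase activity from engineered P. falciparum reports growth; inhibitors lower the luminescent signal. Cultures contained 2% hematocrit erythrocytes at 0.1% final parasitemia.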
An asterisk follows results filed as active; i = inactive; ? = inconclusive; nt = no result given; [ ] = another dose, or the depositor's remark. Hits are enriched below; roughly 20% of the tested compounds scored in any of these assays. Unless noted, calls come from the whole dose curve; as a rule, active = well fitted inhibition curve with a large enough effect; inconclusive = small, poorly fitted or top-dose-only effect, or another doubt; inactive = no such curve, though single readings can be large or run the other way.

SMILES | Shiga toxin inh | CHX counter | Pf growth 96h | HCMV inh | Pf growth 48h
COc1ccc(NC(=O)[C@H](CCS(C)(=O)=O)N2Cc3ccccc3C2=O)c(OC)c1 | -4 | -6 | 9.3µM* | ? | nt
COc1cc(N/N=C(\C)c2ccc(N)cc2)nc(-c2ccccc2)n1 | 25 | 18 | ? | 41 | -6%
Cc1ccccc1S(=O)(=O)NC(=O)C1(C)CCN1C(=O)C/C=C/c1ccccc1 (stereo not drawn) | nt | nt | nt | -36 | nt
CN1CCc2c(sc3c2C(=O)NC(c2ccccn2)N3)C1 (stereo not drawn) | 2 | 21* | -5% | 46 | 28%
Cc1ccc(C(=O)NCCc2ccc(S(N)(=O)=O)cc2)cc1[N+](=O)[O-] | -9 | -3 | -23% | 67 | -21%
Cc1cccc(C(=O)Oc2ccc(/C=N/O)cc2)c1 | 45* | 48* | ? | -9 | i
CC(=O)c1ccc(NC(=S)NCC(c2ccco2)N2CCCC2)cc1 (stereo not drawn) | 55 | 5 | ? | -21 | ?
CCn1c(Oc2ccc(F)cc2F)nc2c1c(=O)n(C)c(=O)n2C | nt | nt | nt | -21 | nt
CCOC(=O)c1c(NC(=O)C(C)Sc2cccc[n+]2[O-])sc2c1CCN(Cc1ccccc1)C2 (stereo not drawn) | -14 | -5 | 5.2µM* | ? | 9.3µM*
CCN1CCN(C(=O)/C=C/c2ccc(F)cc2)CC1 | nt | nt | nt | 38 | nt
COc1ccc(NC(=O)CN2C(=O)CC(c3ccc(C)c(C)c3)=Nc3ccccc32)cc1OC | nt | nt | nt | 35 | nt
CCOc1ccc(OCC)c(NC(=O)CSc2nc3c(c(=O)n(C)c(=O)n3C)n2C(C)C)c1 | -20 | 1 | 3.3µM* | -63* | 4.1µM*
Cc1cn([C@H]2C[C@H](O)[C@@H](/C=C/C(=O)NCc3ccco3)O2)c(=O)[nH]c1=O | nt | nt | nt | 20 | nt
Cc1cccc(C(=O)OCC(=O)N2CCN(C(=O)c3ccco3)CC2)c1O | nt | nt | nt | -8 | nt
CCC(CC)C(=O)Nc1cccc(-c2nc3ncccn3c2C)c1 | nt | nt | nt | -3 | nt
Cc1cc(C)n(-c2ccc([N+](=O)[O-])cc2-c2nn[nH]n2)n1 | 3 | 7 | 5% | 21 | 40%
CC(=O)c1cccc(NC(=O)CCC(=O)c2ccc(F)cc2)c1 | 17 | 16 | ? | 21 | -46%
CCC(=O)NC(NC(=S)Nc1ccc(S(N)(=O)=O)cc1)C(Cl)(Cl)Cl (stereo not drawn) | -3 | -1 | 2.1µM* | 21 | -6%
CCOc1ccc(-n2c(SCC(=O)Nc3ccc(CC)cc3)nc3c(oc4ccccc43)c2=O)cc1 | nt | nt | nt | 18 | nt
CC(C)n1c(SCC(=O)Nc2ccccc2)nc2c1c(=O)[nH]c(=O)n2C | -2 | -2 | 13µM* | 14 | ?
Cc1ccc(S(=O)(=O)N2CCN(C(=O)/C=C/c3ccccc3)CC2)cc1C | nt | nt | 13µM* | 2 | 4.1µM*
NC1=NC(=O)/C(=C\c2cccnc2)S1 | -10 | -1 | 9.3µM* | ? | 8%
COc1ccccc1NC(=O)C1=C(C)NC(SCC(=O)c2ccccc2)=C(C#N)C1c1ccco1 (stereo not drawn) | 36 | 10 | nt | nt | 9.3µM*
Cc1noc(C)c1S(=O)(=O)N(C)C[C@H]1Oc2c(NC(=O)Nc3ccc(C(F)(F)F)cc3)cccc2C(=O)N([C@H](C)CO)C[C@@H]1C | nt | nt | nt | -26 | nt
CCOc1ccccc1/C=N/Nc1nc(C)cc(=O)[nH]1 | -5 | -1 | -7% | nt | 4%
SMILES | Shiga toxin inh | CHX counter | Pf growth 96h | HCMV inh | Pf growth 48h
Cc1ccc(S(=O)(=O)CCC(=O)NC2CCCCC2)cc1 | nt | nt | ? | 0 | ?
Cc1nc(C(F)(F)F)ccc1C(=O)Nc1ccccc1F | 0 | 21 | ? | -1 | -21%
Cc1nonc1CN(C)C(=O)CC1C(=O)NCCN1Cc1cccc(C(F)(F)F)c1 (stereo not drawn) | -3 | -2 | 10µM* | -1 | 36%
CC(C)SC1=NC(C)(C)C=C(/C=C/c2c(Cl)cccc2Cl)N1 | -15 | -4 | 3.3µM* | nt | nt
CN(C)C(=S)SCC(=O)NCc1ccc(F)cc1 | 51* | 29* | ? | -38 | 161%
COC(=O)c1cccc(NC(=O)Cc2nc(-c3ccccc3)sc2-c2ccc(C)cc2)c1 | -2 | -5 | -80% | -20 | ?
CNc1ccc2ncc(-c3ccc(OC)c(OC)c3)n2n1 | nt | nt | nt | -83* | nt
CCOc1ccc(-n2c(C)c(C(C)=O)c3cc(OC(C)=O)ccc32)cc1 | -11 | -1 | 6% | -78* | ?
C(=N/N1CCN(c2ccccc2)CC1)/c1ccncc1 | 29* | 17* | -22% | ? | 7%
O=C(Cn1cnc2ccccc2c1=O)c1c[nH]c2ccccc12 | -4 | 3 | 6.6µM* | 43 | 62%
CCN(CCNC(=O)CN(C)S(=O)(=O)c1cccc2nsnc12)c1ccccc1 | -9 | 1 | 12µM* | 27 | nt
CCCS(=O)(=O)NC(=O)C1(C)CCCN(C(=O)c2cccc(OC(F)(F)F)c2)C1 (stereo not drawn) | nt | nt | nt | 46 | nt
COC(=O)C[C@H](NC(=O)Cn1cnc2c(SC)nc(N)nc21)C(=O)OC | nt | nt | nt | -31 | nt
CCOc1ccc(NC(=O)c2nc(S(=O)(=O)Cc3ccccc3F)ncc2Cl)cc1 | 20 | -11 | nt | -100* | nt
COc1ccc(-c2nn(-c3ccccc3)cc2/C=C/C(=O)O)cc1[N+](=O)[O-] | 41 | 13* | -8% | 34 | -17%
CC(=O)Nc1ccc(C23CC4CC(CC(C4)C2)C3)cc1 | 26 | 14 | 67% | -22 | -11%
O=C(Nc1ccc(O)cc1)c1cc(S(=O)(=O)N2CCCC2)ccc1Cl | -15 | -4 | -25% | -97* | -14%
O=C(c1ccc(-c2ccc(Cl)cc2Cl)o1)N1CCOCC1 | 80* | 42* | -36%[1.15 µM] | 62 | 470%
Cc1ccccc1NC(=O)c1cccc(S(=O)(=O)N2CCOCC2)c1 | -5 | 0 | ? | -2 | 21%
Cc1cccc(-n2[nH]c3c4c(ccc3c2=O)C(=O)c2ccccc2C4=O)c1 | -3 | -4 | 91% | -28 | 10%
CC(Cc1ccco1)NC(=O)c1cccc(S(=O)(=O)N(C)C)c1 (stereo not drawn) | 67* | 30* | 134% | 15 | 118%
CCCCn1c(N)c(N(Cc2ccccc2OC)C(=O)c2c(CC)noc2C)c(=O)[nH]c1=O | -8 | -3 | -10% | -12 | -9%
CCOCCCNC(=O)N[C@@H](Cc1ccccc1)C(=O)OC | -4 | -7 | 36% | -13 | 11%
COc1ccc(-c2nnc(SCC(=O)Nc3ccccc3)n2C)cc1 | 10 | 1 | ? | ? | -12%
COc1cnc(-c2ccccn2)[nH]c1=O | 30 | -1 | 5.9µM* | -12 | 0%
CC(C)(C)OC(=O)N[C@@H](Cc1ccccc1)[C@H](O)c1ccco1 | 40 | 20* | -15% | 13 | 29%
Cc1ccc2nc(Nc3nc(C)cc(-c4ccccc4)n3)[nH]c(=O)c2c1 | -17 | -1 | 6.6µM* | ? | 3.3µM*
O=S1(=O)CCN(Cc2ccncc2)CC1 | nt | nt | nt | -28 | nt
